Measurements from PubChem BioAssay AID1159580 (chemical genetic matrix, 2015).
Where “and” joins values, the source holds several entries; their conditions need not be identical. Equal entries are not always repeated. About 2,000 (36%) of roughly 5,500 compounds were called active. Not shown: some 18% with an inconclusive outcome. Rule as the data show it: active = normalized growth mostly below about 0.91 (no sharp cut-off); inconclusive = no clear call, values can overlap the other calls; inactive = mostly above about 0.92. This is one part of the list.

Test: chemical genetic growth profiling, strain panel (AID 1159580);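 also: tested at 20 µM; growth read once vehicle control cultures reached saturation at 30 °C; 1 = growth at the plate median or of vehicle wells; lower values mean less growth of the strain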
Details: S. cerevisiae deletion strains, growth OD

Measured: normalized growth

CCN(CC)C(=O)N1CCN(C)CC1
inactive: locus YAL021C, strain ccr4, hits give low values 0.984 | locus YAL026C, strain drs2, hits give low values 0.967 | locus YAL030W, strain snc1, hits give low values 0.967 | locus YBL061C, strain skt5, hits give low values 0.976 | locus YBR009C, strain hhf1, hits give low values 0.957 | locus YBR021W, strain FUR4, hits give low values 0.974 | locus YBR023C, strain chs3, hits give low values 0.981 | locus YBR171W, strain sec66, hits give low values 0.99 | locus YBR229C, strain ROT2, hits give low values 1.01 | locus YBR231C, strain swc5, hits give low values 0.97 | locus YBR279W, strain paf1, hits give low values 0.981 | locus YCL011C, strain gbp2, hits give low values 0.971 | locus YCL016C, strain dcc1, hits give low values 0.973 | locus YCL029C, strain bik1, hits give low values 0.999 | locus YCL069W, strain vba3, hits give low values 0.984 | locus YCR088W, strain abp1, hits give low values 0.994 | locus YDL005C, strain med2, hits give low values 0.963 | locus YDL035C, strain GPR1, hits give low values 1.04 | locus YDL040C, strain nat1, hits give low values 0.973 | locus YDL074C, strain BRE1, hits give low values 1.03 | locus YDL101C, strain DUN1, hits give low values 1.01 | locus YDL134C, strain PPH21, hits give low values 1.04 | locus YDL185W, strain tfp1, hits give low values 0.994 | locus YDL192W, strain arf1, hits give low values 1 | locus YDR001C, strain nth1, hits give low values 0.958 | locus YDR069C, strain doa4, hits give low values 0.976 | locus YDR101C, strain arx1, hits give low values 1 | locus YDR137W, strain rgp1, hits give low values 0.917 | locus YDR150W, strain NUM1, hits give low values 1.02 | locus YDR159W, strain sac3, hits give low values 0.964 | locus YDR162C, strain NBP2, hits give low values 1.02 | locus YDR195W, strain ref2 0.943 | locus YDR297W, strain sur2, hits give low values 0.979 | locus YDR318W, strain mcm21, hits give low values 1.01 | locus YDR334W, strain swr1, hits give low values 0.982 | locus YDR335W, strain msn5, hits give low values 0.95 | locus YDR388W, hits give low values 1 | locus YDR392W, strain spt3, hits give low values 0.956 | locus YDR502C, strain sam2, hits give low values 1 | locus YEL003W, strain gim4, hits give low values 0.965 | locus YEL037C, strain rad23, hits give low values 0.978 | locus YEL061C, strain CIN8 (second series), hits give low values 0.973 | locus YEL061C, strain CIN8, hits give low values 1.01 | locus YER015W, strain faa2, hits give low values 0.979 | locus YER016W, strain bim1, hits give low values 0.94 | locus YER110C, hits give low values 0.991 | locus YER111C, strain swi4, hits give low values 0.969 | locus YER155C, strain BEM2 (second series), hits give low values 0.984 | locus YER155C, strain BEM2, hits give low values 1.01 | locus YER167W, strain BCK2, hits give low values 1.01 | locus YFR010W, strain ubp6, hits give low values 0.959 | locus YGL078C, strain dbp3, hits give low values 0.997 | locus YGL086W, strain mad1, hits give low values 1.02 | locus YGL167C, strain pmr1, hits give low values 0.983 | locus YGL173C, strain kem1, hits give low values 0.986 | locus YGL227W, strain vid30, hits give low values 0.982 | locus YGL240W, strain doc1, hits give low values 0.956 | locus YGL248W, strain PDE1, hits give low values 1.01 | locus YGL253W, strain hxk2, hits give low values 0.948 | locus YGR078C, strain PAC10, hits give low values 1.02 | locus YGR135W, strain pre9, hits give low values 0.996 | locus YGR252W, strain gcn5, hits give low values 0.912 | locus YHR013C, strain ard1, hits give low values 0.942 | locus YHR027C, strain rpn1, hits give low values 0.971 | locus YHR030C, strain SLT2, hits give low values 1.02 | locus YHR079C, strain IRE1 (second series), hits give low values 0.993 | locus YHR079C, strain IRE1, hits give low values 1.02 | locus YHR094C, strain hxt1, hits give low values 1 | locus YHR129C, strain ARP1, hits give low values 1.01 | locus YHR142W, strain chs7, hits give low values 0.954 | locus YHR200W, strain rpn10, hits give low values 1 | locus YIL066C, strain RNR3, hits give low values 1.04 | locus YIL073C, strain SPO22, hits give low values 1.02 | locus YIL125W, strain kgd1, hits give low values 1 | locus YIR030C, strain dcg1, hits give low values 1.01 | locus YJL092W, strain hpr5, hits give low values 0.985 | locus YJL095W, strain BCK1 (second series), hits give low values 0.965 | locus YJL095W, strain BCK1, hits give low values 1 and 1.04 | locus YJL115W, strain asf1, hits give low values 0.946 | locus YJL129C, strain trk1, hits give low values 0.951 | locus YJL134W, strain LCB3, hits give low values 1.01 | locus YJL154C, strain vps35, hits give low values 0.983 | locus YJL164C, strain tpk1, hits give low values 0.959 | locus YJL166W, strain qcr8, hits give low values 0.999 | locus YJL168C, strain set2, hits give low values 0.992 | locus YJL187C, strain SWE1 (second series), hits give low values 1.01 | locus YJL187C, strain SWE1, hits give low values 0.973 | locus YJR043C, strain POL32, hits give low values 1.04 | locus YJR066W, strain TOR1, hits give low values 0.965
